# Reference: the supplement of paper PMC6555819
# Key:
# Assay in all cases: PBM binding z-score (relative to random genomic background probes); higher = stronger binding; sequences stand for … in GC…GCGATTGACAGCGTAGAATGAAGG
# [1] = test system: FXR:RXRa (NR concentration 270 nM, RXRa partner concentration 90 nM)
# Method in brief: (§1)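 Probes were double-stranded and carried 34-nt variable regions with direct-repeat seeds, single-nucleotide variants, half-site ablations and random human genomic background sequences, printed on custom Agilent 4×180K protein-binding microarrays. Arrays were incubated 1 h with ligand-free nuclear receptor dimers in PBS pH 7.4, 2% milk, 0.02% Triton X-100, 1 mM DTT, 0.2 mg/mL BSA and 0.4 mg/ml salmon testes DNA. Antibodies against each partner (one per run) detected binding, and scanned fluorescence was regression-normalized. Binding z-scores use the random background probes as reference.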
# [2] = test system: LXRa:RXRa (NR concentration 270 nM, RXRa partner concentration 90 nM)
# Method in brief: as §1
# [3] = test system: LXRa homodimer (NR concentration 270 nM)
# Method in brief: as §1
# [4] = test system: LXRb:RXRa (NR concentration 270 nM, RXRa partner concentration 90 nM)
# Method in brief: as §1
# [5] = test system: LXRb homodimer (NR concentration 270 nM)
# Method in brief: as §1
# [6] = test system: PPARa:RXRa (NR concentration 270 nM, RXRa partner concentration 90 nM)
# Method in brief: as §1
# [7] = test system: PPARg:RXRa (NR concentration 180 nM, RXRa partner concentration 90 nM)
# Method in brief: as §1
# [8] = test system: PPARg:RXRa 270nM:90nM, anti-RXR (NR concentration 270 nM, RXRa partner concentration 90 nM)
# Method in brief: as §1
# [9] = test system: PPARg:RXRa 30nM:10nM, anti-RXR (NR concentration 30 nM, RXRa partner concentration 10 nM)
# Method in brief: as §1
# [10] = test system: PPARg:RXRa 90nM:30nM, anti-RXR (NR concentration 90 nM, RXRa partner concentration 30 nM)
# Method in brief: as §1
# [11] = test system: PPARg:RXRa DBDmut IVT, anti-RXR (DBD mutation: RXRa K156A/R161A, NR concentration 270 nM, RXRa partner concentration 90 nM)
# Method in brief: as §1
# [12] = test system: PPARg:RXRa IVT, anti-PPARg (NR concentration 270 nM, RXRa partner concentration 90 nM)
# Method in brief: as §1
# [13] = test system: PPARg DBDmut:RXRa IVT, anti-PPARg (DBD mutation: PPARg1 K132A/R137A, NR concentration 270 nM, RXRa partner concentration 90 nM)
# Method in brief: as §1
# [14] = test system: PPARg DBDmut IVT, anti-PPARg (DBD mutation: PPARg1 K132A/R137A, NR concentration 270 nM)
# Method in brief: as §1
# [15] = test system: PPARg homodimer (NR concentration 180 nM)
# Method in brief: as §1
# [16] = test system: PXR:RXRa (NR concentration 270 nM, RXRa partner concentration 90 nM)
# Method in brief: as §1
# [17] = test system: PXR homodimer (NR concentration 270 nM)
# Method in brief: as §1
# [18] = test system: RARa:RXR (NR concentration 270 nM, RXRa partner concentration 90 nM)
# Method in brief: as §1
# [19] = test system: RARa homodimer (NR concentration 270 nM)
# Method in brief: as §1
# [20] = test system: RARb:RXRa (NR concentration 270 nM, RXRa partner concentration 90 nM)
# Method in brief: as §1
Sequence,PBM binding z-score [1],PBM binding z-score [2],PBM binding z-score [3],PBM binding z-score [4],PBM binding z-score [5],PBM binding z-score [6],PBM binding z-score [7],PBM binding z-score [8],PBM binding z-score [9],PBM binding z-score [10],PBM binding z-score [11],PBM binding z-score [12],PBM binding z-score [13],PBM binding z-score [14],PBM binding z-score [15],PBM binding z-score [16],PBM binding z-score [17],PBM binding z-score [18],PBM binding z-score [19],PBM binding z-score [20]
GCTGATAGGTCAACTGATGGTCAGCTAAAGCTCG,5.47,4.76,0.669,3.53,0.283,4.84,3.41,4.06,1.34,2.96,3.71,3.35,-0.33,-0.713,4.6,3,-0.565,4.46,1.39,4.48
CCTCGGAGGACATAAGGTCAGAGCTGTCCGCTTT,2.39,2.6,0.959,1.75,-0.328,2.45,0.338,0.85,-0.243,0.319,0.213,0.303,-1,-1.59,1.72,2.42,-0.0342,3.08,0.792,3.4
CGTCCAAGGTCAATGCTAGGTCTGTGAAAGCATT,6.34,4.7,0.321,3.41,0.865,5.01,3.28,3.99,0.804,2.73,3.09,3.37,0.249,0.0297,2.17,3.74,0.712,3.88,0.767,5
CGAACAAGGTCAAGGACAGTGAATCTCCGCACGC,7.13,5.06,0.53,3.78,0.377,5.74,5.98,5.82,2.42,4.59,4.85,4.49,1.31,0.251,2.38,3.97,0.628,4.74,0.971,5.2
AGAAAGAGGGCAATGAGTTGATAGCACGGGTGGC,0.593,0.892,0.104,0.387,0.472,1.55,1.23,0.938,0.0317,0.591,2.75,1.6,0.0853,0.306,0.658,1.84,4.38,0.758,0.0375,2.46
TCTAGTTGGTCAGAGGTCACACACTCGAAATGCG,4.94,4.85,3.21,4.9,1.13,5.55,9.31,8.56,7.99,9.17,2.47,4.96,1.28,0.861,4.45,5.4,1.74,5.99,1.84,4.49
GCGACTGGGGCATCTGCAGGTTACCATAACTTAA,-0.256,0.365,-0.281,1.41,-0.198,1.53,0.863,1.01,-0.39,0.715,3.92,2.96,-0.0823,-0.117,0.207,0.314,-0.507,0.637,-1.22,0.859
ATCGAAATGTCGACGAGGTGAGTATACACCGTTT,-0.0573,-0.263,-0.442,-0.0135,-0.0075,0.206,0.897,-0.108,0.151,-0.0963,-0.343,0.676,0.668,0.692,-0.253,-0.067,0.0399,0.312,-0.025,0.403
GGAACGAGGGGAAGTTGATAGCAGAGTTTGATGG,0.0996,-0.26,-0.307,-0.0221,-0.185,0.0181,0.515,0.29,-0.0775,0.258,1.12,0.62,0.337,0.547,0.593,0.111,0.308,-0.228,0.391,0.243
CCGAGTGGGGCAAAGGTTACCATACTCAGTACGA,1.45,1.82,0.144,2.37,-0.506,5.65,11,9.62,8.52,11,4.47,6.13,0.0641,-0.366,3,2.82,0.105,4.13,0.606,2.44
CCGAGTAGGTTATGGGGCATTAAGGCAACGGTGA,0.273,0.355,0.112,0.489,0.086,1.94,3.57,4.37,2.35,3.99,3.03,3.54,-0.853,-0.637,1.15,-0.0362,-0.296,0.648,0.0185,0.818
TCTTGTAGATCAATAGAGGGTAAGAAAGTGCGCT,0.692,0.902,-0.251,0.517,0.175,0.606,-0.216,1.19,2.61,2.29,1.96,0.858,0.311,0.811,0.572,0.854,-0.0819,0.841,0.388,0.184
TCTATTAGTCGATTAGGGCAACCGAAACAGCGGA,0.523,0.509,0.385,0.608,0.293,0.759,0.292,2.12,3.61,2.99,2.06,1.15,1.13,0.942,0.0705,0.419,-0.106,0.574,0.642,0.697
GCTTGTAGATCCAGGTTAAGAAAGACTAAGCTAA,-0.143,-0.0321,-0.394,-0.191,-0.462,0.491,-0.204,0.0602,-0.441,-0.11,1.08,0.859,0.236,-0.304,0.202,-0.27,-0.237,0.118,0.241,0.0746
TCTTGTAGATCAACAGAGGTTAAGAAAGTGCGCT,0.849,3.72,0.564,2.19,-0.36,2.09,0.162,1.64,2.33,1.98,1.7,0.862,0.181,0.408,0.896,3.06,0.45,1.95,0.0806,1.18
